# Test results reported in PubChem BioAssay.
# Active and inactive are the calls of the source.
# Columns and labels:
# [1] = small molecules captured by biotinylated probe aFSTL3 – biochemical, small-molecule microarray, fluorescence 635/667, stem cell growth factor project, primary screen (AID 1064); details: higher = more signal;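 also: measures binding of the biotinylated anti-FSTL3 antibody to printed compounds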
# [2] = binders from COS7 lysate, DM2A8 probe, primary screen, torsin A project, cell lysate, small-molecule microarray, fluorescence 635/667 (AID 1065); details: higher = more signal, COS7 lysate expressing mutant human TOR1A
# [3] = small molecules captured by biotinylated probe aFGF2 – biochemical, small-molecule microarray, fluorescence 635/667, stem cell growth factor project, primary screen (AID 1067); details: higher = more signal;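 also: measures binding of biotinylated aFGF2 protein to printed compounds on slides; z-score merges feature fluorescence and signal-to-noise across triplicate slides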
# [4] = small molecules captured by biotinylated probe aFGF10 – biochemical, small-molecule microarray, fluorescence 635/667, stem cell growth factor project, primary screen (AID 1071); details: higher = more signal;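 also: score merges 667 nm spot intensity and signal to noise from triplicate slides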
# [5] = biological target: Neurogenic locus notch homolog protein 2 (Homo sapiens) (UniProt Q04721); test: small molecules binding Notch2 protein – biochemical, small-molecule microarray, 635 nm fluorescence, stem cell growth factors, primary screen (AID 1073); details: higher = more signal
# [6] = biological target: Pro-neuregulin-1, membrane-bound isoform (Homo sapiens) (UniProt Q02297); test: small molecules binding neuregulin-1 protein – biochemical, small-molecule microarray, fluorescence 635/667, psychiatric disease protein project, primary screen (AID 1075); details: NRG1 binding, 635 nm fluorescence, higher = more signal;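 also: score combines 667 nm spot fluorescence with signal to noise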
# [7] = test system: Neuregulin-1 EGF-like domain; test: small molecules binding NRG1 EGF domain – biochemical, small-molecule microarray, 635 nm fluorescence, primary screen (AID 1081); details: higher = more signal;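 also: binding of the protein to compounds printed on small-molecule microarray slides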
# [8] = FRG1 expression reporter modulators in myotubes – cell-based, C2C12 myotubes, firefly/Renilla luciferase, luminescence, FRG1 inhibition for FSHD, primary screen (AID 1084); details: FRG1 promoter luciferase, higher = more signal, called active from +8 up or from −8 down
# [9] = small molecules captured by biotinylated probe aFST – biochemical, small-molecule microarray, fluorescence 635/667, stem cell growth factor project, primary screen (AID 1086); details: higher = more signal;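 also: score merges 667 nm fluorescence with signal-to-noise of each printed compound spot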
# [10] = binders of probe aHhip on microarray, primary screen, stem cell growth factor project, biochemical, small-molecule microarray, fluorescence 635/667 (AID 1087); details: higher = more signal;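 also: score merges spot fluorescence at 667nm with spot signal to noise ratio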
# Pro-neuregulin-1, membrane-bound isoform (Homo sapiens), sequence (Q02297 whole entry, looked up, the tested form may be a part, canonical isoform): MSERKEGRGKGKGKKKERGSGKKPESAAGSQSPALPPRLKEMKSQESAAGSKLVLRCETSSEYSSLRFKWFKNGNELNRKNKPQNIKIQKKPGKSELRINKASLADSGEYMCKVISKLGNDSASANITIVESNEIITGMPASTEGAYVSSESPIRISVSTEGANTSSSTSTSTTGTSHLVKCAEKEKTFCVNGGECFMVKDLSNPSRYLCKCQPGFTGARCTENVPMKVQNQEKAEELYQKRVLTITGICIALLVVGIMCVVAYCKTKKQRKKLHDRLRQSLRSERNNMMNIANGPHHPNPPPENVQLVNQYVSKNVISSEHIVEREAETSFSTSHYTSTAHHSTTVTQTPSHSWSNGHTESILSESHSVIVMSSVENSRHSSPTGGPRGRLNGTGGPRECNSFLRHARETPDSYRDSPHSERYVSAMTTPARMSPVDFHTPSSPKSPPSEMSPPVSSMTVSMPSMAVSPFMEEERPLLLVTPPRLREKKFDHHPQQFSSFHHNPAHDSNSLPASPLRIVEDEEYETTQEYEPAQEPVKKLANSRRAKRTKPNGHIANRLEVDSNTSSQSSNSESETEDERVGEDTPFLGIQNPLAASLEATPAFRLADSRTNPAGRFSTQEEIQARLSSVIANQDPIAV
# Neurogenic locus notch homolog protein 2 (Homo sapiens), sequence (Q04721 whole entry, looked up, canonical isoform): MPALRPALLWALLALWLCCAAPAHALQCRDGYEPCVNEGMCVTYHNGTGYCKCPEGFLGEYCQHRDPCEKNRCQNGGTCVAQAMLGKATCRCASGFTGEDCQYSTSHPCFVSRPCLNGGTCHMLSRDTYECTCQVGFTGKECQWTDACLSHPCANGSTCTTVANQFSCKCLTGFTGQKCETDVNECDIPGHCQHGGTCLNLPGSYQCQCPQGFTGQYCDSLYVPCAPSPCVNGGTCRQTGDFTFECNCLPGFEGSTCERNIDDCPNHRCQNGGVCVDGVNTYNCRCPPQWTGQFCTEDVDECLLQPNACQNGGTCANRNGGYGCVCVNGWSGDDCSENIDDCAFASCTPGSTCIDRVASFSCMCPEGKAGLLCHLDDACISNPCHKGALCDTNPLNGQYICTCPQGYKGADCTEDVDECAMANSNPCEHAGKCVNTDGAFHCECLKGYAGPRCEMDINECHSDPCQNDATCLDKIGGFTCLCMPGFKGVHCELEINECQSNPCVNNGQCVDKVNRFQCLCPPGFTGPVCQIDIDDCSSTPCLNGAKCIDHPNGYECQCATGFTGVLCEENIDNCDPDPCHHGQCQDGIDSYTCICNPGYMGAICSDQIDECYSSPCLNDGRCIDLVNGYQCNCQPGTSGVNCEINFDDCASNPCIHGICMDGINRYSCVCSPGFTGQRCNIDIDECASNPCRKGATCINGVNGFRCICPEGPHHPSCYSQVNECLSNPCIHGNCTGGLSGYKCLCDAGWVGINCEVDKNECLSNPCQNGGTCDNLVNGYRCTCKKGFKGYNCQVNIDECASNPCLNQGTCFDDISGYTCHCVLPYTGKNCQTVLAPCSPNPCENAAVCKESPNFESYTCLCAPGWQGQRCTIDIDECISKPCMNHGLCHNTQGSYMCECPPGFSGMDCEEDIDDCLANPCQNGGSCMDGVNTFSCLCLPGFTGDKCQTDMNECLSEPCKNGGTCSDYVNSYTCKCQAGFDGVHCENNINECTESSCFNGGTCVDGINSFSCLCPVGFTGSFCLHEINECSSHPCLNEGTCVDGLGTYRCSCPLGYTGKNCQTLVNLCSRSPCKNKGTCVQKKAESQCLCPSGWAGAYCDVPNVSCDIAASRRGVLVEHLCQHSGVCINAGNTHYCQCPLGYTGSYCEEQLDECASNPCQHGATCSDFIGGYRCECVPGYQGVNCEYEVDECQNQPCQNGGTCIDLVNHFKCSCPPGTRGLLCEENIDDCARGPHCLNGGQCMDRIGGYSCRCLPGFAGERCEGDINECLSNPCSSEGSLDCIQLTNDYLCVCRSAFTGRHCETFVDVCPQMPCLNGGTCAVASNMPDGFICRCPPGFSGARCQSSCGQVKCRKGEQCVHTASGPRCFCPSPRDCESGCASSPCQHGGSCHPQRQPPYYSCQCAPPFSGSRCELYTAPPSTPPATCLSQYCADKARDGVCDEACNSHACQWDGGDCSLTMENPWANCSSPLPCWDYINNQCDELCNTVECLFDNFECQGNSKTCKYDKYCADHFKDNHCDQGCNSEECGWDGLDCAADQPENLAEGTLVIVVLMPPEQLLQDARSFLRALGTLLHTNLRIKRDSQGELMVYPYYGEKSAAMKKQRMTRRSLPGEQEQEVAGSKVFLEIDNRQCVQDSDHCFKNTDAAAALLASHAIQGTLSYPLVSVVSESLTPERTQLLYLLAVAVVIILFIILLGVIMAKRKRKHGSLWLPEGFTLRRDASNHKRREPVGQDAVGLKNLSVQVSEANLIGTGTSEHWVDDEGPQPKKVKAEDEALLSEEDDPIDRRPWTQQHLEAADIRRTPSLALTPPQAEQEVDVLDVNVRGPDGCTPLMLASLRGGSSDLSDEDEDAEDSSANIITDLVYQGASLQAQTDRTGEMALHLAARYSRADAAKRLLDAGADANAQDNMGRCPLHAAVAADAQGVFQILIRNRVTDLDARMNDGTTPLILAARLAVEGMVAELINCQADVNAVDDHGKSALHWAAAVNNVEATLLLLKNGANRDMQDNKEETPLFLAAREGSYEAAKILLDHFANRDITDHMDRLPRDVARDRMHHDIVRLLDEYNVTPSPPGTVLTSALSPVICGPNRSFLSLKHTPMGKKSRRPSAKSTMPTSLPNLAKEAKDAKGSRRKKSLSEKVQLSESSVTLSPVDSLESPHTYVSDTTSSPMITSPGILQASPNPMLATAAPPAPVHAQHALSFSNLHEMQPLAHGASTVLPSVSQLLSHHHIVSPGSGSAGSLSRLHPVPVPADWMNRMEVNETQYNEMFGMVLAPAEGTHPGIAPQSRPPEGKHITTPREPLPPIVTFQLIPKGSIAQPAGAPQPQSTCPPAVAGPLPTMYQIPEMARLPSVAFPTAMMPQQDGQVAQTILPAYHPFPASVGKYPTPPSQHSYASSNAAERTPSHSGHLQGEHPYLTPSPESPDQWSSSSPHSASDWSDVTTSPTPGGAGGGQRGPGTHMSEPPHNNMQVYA
SMILES,composite z-score [1],composite z-score [2],composite z-score [3],composite z-score [4],composite z-score [5],composite z-score [6],composite z-score [7],z-score [8],composite z-score [9],composite z-score [10]
CCCC[C@H]1C[C@@H]1[C@@H]1N(P(=O)(c2ccccc2)c2ccccc2)C[C@@](O)(c2ccccc2)CC12CC2,0.666,-0.152,0.183,-0.102,1.45,0.862,0.541,1.11 (inactive),1.39,0.893
COc1cc(CO)cc(I)c1O[C@H]1C=C(C(=O)NCCO)C[C@@H](NC[C@@H]2CCCO2)[C@@H]1O,-0.281,0.445,-0.085,0.674,0.041,0.625,1.09,-0.225 (inactive),0.59,-0.169
COc1cc2c(cc1O)C=[N+](Cc1cc3c(cc1Br)OCO3)CC2,0.305,0.08,-0.131,0.0873,-0.441,0.632,0.042,2.28 (inactive),-0.332,-0.137
C=C(CCCC)/C(=C/C[C@H](OC(C)=O)c1ccc(OCCO)cc1)c1cnc2ccccc2c1,-0.173,0.641,-0.115,0.372,1.21,1.32,1.18,-0.851 (inactive),0.703,-0.0672
[N-]=[N+]=Nc1ccccc1C[C@]1(C(=O)NCC(O)CO)N=C(c2ccc(OCCCO)cc2)O[C@H]1c1ccccc1 (stereo not given in full),0.451,0.533,-0.0328,0.0717,0.641,1.93,0.867,-0.666 (inactive),1.56,-0.0391
COCCCNC(=O)[C@@H]1c2ccccc2C(=O)N(Cc2ccccc2OC)[C@H]1c1ccc(CO)cc1,-0.169,0.64,-0.0021,0.584,0.239,1.8,1.34,-1.57 (inactive),-0.0311,-0.0645
C=CCC(OC(C)=O)[C@@H]1[C@@H](N(Cc2ccc(-c3cccc(C(F)(F)F)c3)o2)C(=O)Cc2ccc(OC)cc2)c2cc(OCCCO)ccc2N1C(=O)c1ccc2ccccc2c1 (stereo not given in full),0.0929,-0.404,-0.043,-0.608,-0.654,0.522,-0.125,0.782 (inactive),0.234,-0.236
C=CCC(OC(C)=O)[C@@H]1[C@@H](N(Cc2ccc(-c3cccc(C(F)(F)F)c3)o2)C(=O)c2cccc3ccccc23)c2cc(OCCCO)ccc2N1C(=O)Cc1ccc2ccccc2c1 (stereo not given in full),-0.0817,-0.261,-0.152,0.2,-0.35,0.376,0.109,0.3 (inactive),0.214,-0.199
O=C1NC(=O)C2C1C=CC(C(O)c1ccc(I)cc1)N2Nc1ccccn1 (stereo not given),0.193,0.142,0.0111,-0.0668,0.599,1.71,0.725,0.63 (inactive),-0.0237,-0.0173
NCCCCCCNC(=O)[C@H]1C[C@H]2C(=O)N[C@@H](Cc3ccccc3)C(=O)N2[C@H]1c1cccc(OCCO)c1,0.135,0.537,0.0227,0.534,0.427,1.7,0.922,1.7 (inactive),0.482,-0.0346
CC(C)[Si](C#C[Si](C(C)C)(C(C)C)C(C)C)(O[C@H](C)c1cn(Cc2ccccc2)nn1)C(C)C,-0.169,0.209,-0.106,0.422,0.795,0.566,0.938,-1.66 (inactive),0.372,-0.337
C=C(/C(=C/C[C@H](OC(=O)c1ccncc1)c1ccc(OCCO)cc1)c1cc(C(=O)OC)ccc1OC)C(C)C,-0.0836,0.362,-0.134,0.607,-0.478,0.892,0.781,6.19 (inactive),0.87,-0.0994
[N-]=[N+]=Nc1ccccc1C[C@]1(C(=O)NCc2ccccc2)N=C(c2ccc(OCCCO)cc2)O[C@H]1c1ccccc1N=[N+]=[N-],-0.0447,0.288,0.189,0.218,1.49,1.6,1.06,-0.899 (inactive),0.726,-0.0672
C=CC[C@]1(C(N)=O)N=C(c2ccc(OCCCO)cc2)O[C@H]1c1ccccc1,0.966,-0.148,-0.0286,-0.0773,0.494,1.92,1.29,-1.59 (inactive),-0.0521,-0.0296
O=C1C2C=CC(C(O)c3ccc(F)cc3)N(Nc3ccc([N+](=O)[O-])cc3)C2C(=O)N1c1ccccc1 (stereo not given),0.0759,-0.358,0.16,0.305,1.45,2,1.37,-0.132 (inactive),1.02,0.0373
COCCOC(=O)N1C(=O)[C@@]2(c3cc(C#CC4(O)CCCCCC4)ccc31)[C@H](C(=O)Nc1nc3ccccc3s1)[C@H]1C(=O)O[C@H](c3ccccc3)[C@H](c3ccccc3)N1[C@@H]2c1ccc(OCCO)cc1,-0.568,0.392,-0.083,0.797,1.07,0.727,1.15,4.24 (inactive),0.277,0.0749
COc1ccc(NN2C(C(O)c3ccc(N(C)C)cc3)C=CC3C(=O)N(C4CCCCC4)C(=O)C32)cc1 (stereo not given),0.419,0.427,0.157,1.01,1.53,1.05,1.15,0.613 (inactive),0.352,0.284
COCCOC(=O)N1C(=O)[C@@]2(c3cc(C#CC4=CCCCC4)ccc31)[C@H](C(N)=O)[C@H]1C(=O)O[C@H](c3ccccc3)[C@H](c3ccccc3)N1[C@@H]2c1ccc(O)cc1,-0.0926,0.368,0.0122,0.683,1.28,0.758,1.11,-0.95 (inactive),0.416,0.0623
CC#CC(=O)Oc1ccc(Br)cc1C=CC(=O)OCC,0.559,-0.422,-0.0304,0.0178,-0.497,0.334,1.34,0.128 (inactive),0.375,0.095
COCC(=C=CC[C@@H](O)c1ccc(OCCO)cc1)C[C@@H](O)c1ccccn1,-0.212,-0.116,-0.0633,0.923,0.687,1,1.24,1.33 (inactive),0.423,-0.236
COC(=O)[C@@]1(Cc2ccccc2)[C@H]2c3cc(C(=O)N(C)C)n(Cc4ccc(OC)c(OC)c4)c3C[C@H]2CN1C(=O)c1ccccc1,0.396,0.517,0.487,1.23,1.83,1.62,1.34,0.115 (inactive),1.28,0.66
COCCCNC(=O)[C@@]1(Cc2ccccc2CN=[N+]=[N-])N=C(c2ccc(OCCCO)cc2)O[C@H]1c1ccccc1CN=[N+]=[N-],-0.152,0.321,0.154,0.916,1.27,1.96,1.11,0.399 (inactive),1.43,-0.286
COc1ccc(-c2cc3c(c(Cc4ccccc4)n2)[Si](C(C)C)(C(C)C)OC3)cn1,-0.305,0.28,-0.0668,0.0198,0.0333,-0.53,-0.723,-1.27 (inactive),0.29,-0.236
C=CC[C@]1(C(=O)N2CCOCC2)N=C(c2ccc(OCCCO)cc2)O[C@H]1c1ccccc1N=[N+]=[N-],-0.0247,0.572,0.102,0.642,1.24,1.8,1.25,-0.322 (inactive),1.2,0.0596
CC(=O)NCCCC[C@@H]1NC(=O)[C@H]2C[C@@H](C(=O)NCCCCCNC(=O)CS)[C@@H](c3ccc(O)cc3)N2C1=O,0.894,0.122,-0.0358,-0.0035,-0.886,0.0616,1.34,0.515 (inactive),-0.226,-0.175
O=C1[C@H]2C=C(Br)[C@H](C[C@@H]2OCCCCCCO)[C@@]12CO2,0.125,0.629,-0.0443,-0.0632,-0.565,-0.429,-0.394,-0.0205 (inactive),0.0363,0.122
CCOC(=O)C[C@H]1[C@H](OC(=O)c2cc3ccccc3oc2=O)[C@@H](NC(=O)CC(C)C)c2cc(OCCCO)ccc2N1C(=O)c1ccccc1,-0.26,0.478,-0.0327,0.667,0.3,-0.0698,0.397,-0.332 (inactive),0.128,0.0373
